# FGF22 binding: binders of human FGF22 protein, primary screen, FGF22 synaptogenesis inhibitor project, biophysical, thermal shift, single point; recombinant FGF22 thermal shift, SYPRO orange fluorescence; percent of sucrose octasulfate shift, DMSO zero; Fibroblast growth factor 22 (Homo sapiens), Q9HCT0; 1.5% of 340,000 active; activity (Tm shift, normalised), % at 9.99 µM;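 active = mean Tm shift, scaled 0 neutral to 100 positive control, at about 1.3% or above, every replicate too, limit read from the data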
# ADAM10 inh: human ADAM10 inhibitors, primary screen, biochemical, QFRET, HTS; recombinant ADAM10, EDANS/DABCYL FRET peptide cleavage, 3 h; inhibition, % at 7 µM; 0.62% of 370,000 active; AID 720582, 2013;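 active = inhibition above a per-campaign cutoff equal to the mean of compounds falling between control-based bounds plus 3 SD, cut at about 20% in these data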;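 also: 0% = DMSO wells while the 100% control is not disclosed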
# Target sequence (O14672 214-748 limits assumed): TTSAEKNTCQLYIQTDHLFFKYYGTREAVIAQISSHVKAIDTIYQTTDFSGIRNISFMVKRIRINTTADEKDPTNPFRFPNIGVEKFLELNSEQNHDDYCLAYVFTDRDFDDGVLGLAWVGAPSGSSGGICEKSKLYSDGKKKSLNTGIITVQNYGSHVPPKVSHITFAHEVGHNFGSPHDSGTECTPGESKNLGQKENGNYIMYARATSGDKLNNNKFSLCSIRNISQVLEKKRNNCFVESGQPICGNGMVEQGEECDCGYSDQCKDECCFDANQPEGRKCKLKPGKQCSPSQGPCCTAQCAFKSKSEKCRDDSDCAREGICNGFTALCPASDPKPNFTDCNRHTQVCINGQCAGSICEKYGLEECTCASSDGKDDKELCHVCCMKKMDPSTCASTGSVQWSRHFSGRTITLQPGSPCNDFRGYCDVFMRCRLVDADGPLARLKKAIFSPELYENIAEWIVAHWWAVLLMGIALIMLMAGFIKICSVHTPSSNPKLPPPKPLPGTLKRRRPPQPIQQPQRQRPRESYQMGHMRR
# Ecoli rRNA inh: reduced GFP signal of wild-type E. coli, primary screen, bacterial rRNA inhibitor project, GFP/RFP fluorescence, OD600, single point | E. coli WT GFP vs humanized-ribosome RFP mutants, 24 h; hits give low values; DMSO median 0, no signal -100 | GFP signal change (wild-type ribosome), % (no concentration beside the values) | 1.6% of 350,000 active | AID 720706, 2013;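 active = significant combined selectivity score with lowered wild-type GFP, culture density cut under 30%, mutant RFP and density less affected; inactive = any of these conditions unmet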
# ADAM17 inh: ADAM17 inhibitors, primary screen, biochemical, QFRET; Disintegrin and metalloproteinase domain-containing protein 17 (Homo sapiens), P78536; recombinant ADAM17, EDANS/DABCYL FRET peptide cleavage; inhibition, % at 6.95 µM; 0.83% of 370,000 active;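 active = inhibition above the mean of compounds lying between control limits plus 3 SD, set per campaign, cut at about 8.5% in these data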;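 also: 0% = DMSO-only wells as the low control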
# KLK7 zymogen act: proKLK7 zymogen activators, primary screen, biochemical, fluorescence intensity. Kallikrein-7 (Homo sapiens), P49862. purified proKLK7, EDANS-DABCYL substrate fluorescence; 100% is mature enzyme control, 0% vehicle. activation, % at 7 µM. 0.9% of 370,000 active;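 active = activation above the mean of all tested compounds plus 3 SD, computed per campaign excluding outliers beyond control limits, cut at about 13% in these data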
# proKLK7 act conf: proKLK7 zymogen activators, confirmation, biochemical, fluorescence intensity, triplicate; shares compounds with KLK7 zymogen act; purified proKLK7, EDANS-DABCYL substrate fluorescence; scaled: vehicle 0, mature enzyme 100; activation, % at 7 µM; 68% of 3,200 active;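 active = activation, as change over the incubation, above the mean of all tested compounds plus 3 SD, cut at about 13% in these data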
# EDANS interfere: EDANS-DABCYL substrate optical interference, artefact control for kallikrein-7 zymogen activator project, biochemical, fluorescence intensity, high throughput | shares compounds with KLK7 zymogen act | no enzyme, 4 h; solvent 0%, active enzyme control 100% | activation, % at 7 µM | 80% of 3,200 active | AID 686952, 2013;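 active = activation above the all-compound mean plus 3 SD, ignoring values outside control-based bounds, cut at about 4.8% in these data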;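 also: value is the 4 h activation minus the activation read at time zero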
# K7 EDANS ctr: EDANS fluorescence interference in dose response, no enzyme. shares compounds with KLK7 zymogen act. EDANS-DABCYL peptide fluorescence interference. EC50, µM. 20% of 250 active. AID 720493;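 active = compounds that raise the fluorescence signal in this interference counterscreen, with EC50 at or below 10 µM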;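 also: intact quenched peptide substrate alone read at 355 nm excitation and 520 nm emission; signal is fluorescence gain from T0 to T4 after four hours at room temperature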
# An asterisk follows results filed as active; i = inactive; x = no result given. Sampled rows, rich in hits. Any-hit rate of the full collection: about 3.8%.
SMILES,FGF22 binding,ADAM10 inh,Ecoli rRNA inh,ADAM17 inh,KLK7 zymogen act,proKLK7 act conf,EDANS interfere,others
COC(=O)C[C@H]1CC[C@H]2[C@@H](COc3ccc(NC(=O)CN(C)C)cc3C(=O)N2C)O1,x,x,6,x,x,x,x,
OCc1cn(-c2ccccc2)nc1-c1cc2ccccc2o1,0,-27,-18,-12,1,x,x,
O=C(C[C@@H]1C[C@H]2c3cc(NC(=O)C4CCOCC4)ccc3O[C@H]2[C@H](CO)O1)NCCc1ccccc1,0,x,0,x,x,x,x,
COCCNC(=O)c1cc2cc3ccc(OC)cc3nc2o1,0,i,-30,i,35*,67*,78*,
CN1CCN(C(=O)c2ccccc2NC(=O)c2sc3ccccc3c2Cl)CC1,0,5,-12,-1,-1,x,x,
Cc1cccn2c(=O)c3cc(C(=O)NCc4cccnc4)c(=N)n(C(C)C)c3nc12,x,i,x,i,134*,51*,67*,
CCOc1cccc(-c2cnc3cccnn23)c1,1,i,5,-236,41*,37*,33*,
CCC(=O)NC(c1ccc(C)cc1)c1cc([N+](=O)[O-])c2cccnc2c1O (stereo unspecified),x,13,x,7,0,x,x,
Cc1noc(C)c1S(=O)(=O)Nc1ccc2c(c1)CC(=O)N([C@@H](C)CO)C[C@@H](C)[C@H](CN(C)S(C)(=O)=O)O2,0,x,2,x,x,x,x,
COc1ccc2c3c(n(C)c2c1)[C@@H](CO)N(Cc1ccc(Cl)cc1)CC31CCN(C(=O)NC(C)C)CC1,0,x,4,x,x,x,x,
CCOC(=O)C1=C(O)/C(=C/c2ccc(OCC(=O)O)c(OC)c2)SC1=Nc1ccc(OCC)cc1,0,6,8,0,-5,x,x,
O=C(NC1CC1)c1ccc(-c2cnc3cccnn23)cc1,0,i,-3,i,77*,83*,79*,
Cc1cc(=O)oc2cc(OC(=O)CCN3C(=O)c4ccccc4C3=O)ccc12,0,i,15,i,58*,427*,404*,
CCN(CC)CCn1nc2c3c(cccc3c1=O)-c1ccccc1-2,0,-59,-23,-14,18*,-5,-14,
CCN(CC)CCN(C(=O)c1ccc2c(c1)OCCO2)c1nc2cc3c(cc2s1)OCO3,0,2,-13,0,0,x,x,
COc1cc(C2N(C)C(=O)c3ccccc3N2C)ccc1O (stereo unspecified),-1,i,11,i,46*,43*,42*,
CN(C)C(=O)[C@@H]1[C@@H](CO)[C@@H]2Cn3c(ccc(C4=CCCC4)c3=O)[C@H]1N2CCC(F)(F)F,x,x,0,x,x,x,x,
CCc1ccc(-c2cc(C(=O)NN3CCOCC3)c3ccccc3n2)s1,0,i,2,i,49*,79*,68*,
CN(C(=O)c1ccc(NC(=O)Cc2cccc(NC(=O)C3CCN(C(=O)CCc4ccccc4)CC3)c2)cc1)C1CC1,41,-12,1,-1,1,x,x,
CC(=O)Nc1cc2c3c(cccc3c1)-c1ccccc1-2,0,i,-18,-481,89*,28*,-18,K7 EDANS ctr=9.9*
CCOCCC(=O)Nc1ccc2c(c1)c(=O)n(C)n2Cc1cccc(C(F)(F)F)c1,1,i,4,-419,16*,6,9.7*,
COc1cc2c(cc1/C=C/C(=O)O)OC(C)C2 (stereo unspecified),0,i,3,i,64*,64*,74*,
C[C@@H]1CN([C@@H](C)CO)C(=O)c2cc(NS(=O)(=O)c3ccccc3)ccc2O[C@@H](C)CCCCO[C@@H]1CN(C)C(=O)Nc1ccc2c(c1)OCO2,0,x,3,x,x,x,x,
O=C(Nc1ccc(NC(=O)c2ccccc2O)cc1)Nc1ccc(F)cc1F,0,-73,1,-29,31*,16*,10*,K7 EDANS ctr=9.7*
N#CC1=C(N)C(C#N)(C#N)[C@H](c2ccoc2)[C@H]2CN(Cc3ccccc3)CC=C12,x,-227,x,-72,13*,2,3,
SMILES,FGF22 binding,ADAM10 inh,Ecoli rRNA inh,ADAM17 inh,KLK7 zymogen act,proKLK7 act conf,EDANS interfere,others
CC1=C(C#N)C(c2cccnc2)C2=C(CC(C)(C)CC2=O)N1 (stereo unspecified),x,i,x,-477,38*,67*,52*,K7 EDANS ctr=>70
CCOC(=O)[C@H](Cc1c[nH]c2ccccc12)NC(=O)CN=[N+]=[N-],0,x,x,x,x,x,x,
COC(=O)C1=NN(c2cccc(C)c2)C2C(=O)N(c3ccccc3OC)C(=O)C12 (stereo unspecified),x,-12,x,-4,15*,-52,-47,
CN(C(=O)C1CCOC1)c1nnc(-c2ccccn2)s1 (stereo unspecified),x,-89,0,-31,41*,50*,48*,
CC(=O)Nc1ccc(S(=O)(=O)Nc2cccc(-c3csc(C)n3)c2)cc1,42,0,x,-2,-1,x,x,
C[C@@H](NC(=O)C[C@@H]1C=C[C@@H](NC(=O)C2CCC2)[C@H](CO)O1)c1ccccc1,0,x,1,x,x,x,x,
Cc1c(-c2cccc(NC(=O)c3cccs3)c2)nc2ncccn12,1,i,-7,i,62*,47*,62*,
Nc1cc(=O)[nH]c(SCc2cccc3ccccc23)n1,0,-2,-6,-2,-1,x,x,
Nc1nc2ncccn2c1-c1ccc(F)c(F)c1,0,-254,9,-72,22*,24*,19*,K7 EDANS ctr=>70
CC(C)C(C(=O)NCc1ccccc1)N(CC1CCCO1)C(=O)CNS(=O)(=O)c1ccccc1 (stereo unspecified),0,2,6,2,0,x,x,
N#C/C(=C(/O)CSc1nnc(Cc2cccs2)n1C1CCCCC1)c1nc2ccccc2[nH]1,x,-15,x,-8,-2,x,x,
CN(C)S(=O)(=O)c1ccc(C(=O)Nc2nc(-c3cccs3)cs2)cc1,0,-128,0,-9,47*,27*,129*,
CCN(CC)S(=O)(=O)c1ccc2c3c(cccc13)C(=O)N2,0,i,-9,-130,23*,15*,21*,
COc1ccc(C(=O)NCc2cccnc2)cc1Br,x,-5,x,-1,0,x,x,
